In PubChem BioAssay (EPA / NIEHS) one finds outcome and AC50 data, which are given here for 38 compounds.

Results filed as inconclusive are left out. Calls of active or inactive are those of the source. The calls were made as follows, unless noted: active = hit-call score of the fitted dose curve at least 0.9, where 1 is the maximum; inconclusive = response in the unintended direction; inactive = score below 0.9.

Chain of Steroid hormone receptor ERR1 (Homo sapiens) (P11474 whole entry, looked up, the tested form may be a part): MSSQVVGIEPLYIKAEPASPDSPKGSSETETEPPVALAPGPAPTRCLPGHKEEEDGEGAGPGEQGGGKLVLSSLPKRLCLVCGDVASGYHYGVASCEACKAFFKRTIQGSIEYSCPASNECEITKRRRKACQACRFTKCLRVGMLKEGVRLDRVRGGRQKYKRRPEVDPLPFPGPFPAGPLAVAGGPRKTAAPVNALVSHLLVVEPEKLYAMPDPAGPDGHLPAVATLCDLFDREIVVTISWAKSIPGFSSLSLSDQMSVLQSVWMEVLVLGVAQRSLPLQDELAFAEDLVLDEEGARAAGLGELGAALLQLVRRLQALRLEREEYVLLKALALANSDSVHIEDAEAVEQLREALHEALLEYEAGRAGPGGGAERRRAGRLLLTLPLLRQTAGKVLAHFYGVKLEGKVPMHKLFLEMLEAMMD
Chain of X-box-binding protein 1 (Homo sapiens) (P17861 whole entry, looked up): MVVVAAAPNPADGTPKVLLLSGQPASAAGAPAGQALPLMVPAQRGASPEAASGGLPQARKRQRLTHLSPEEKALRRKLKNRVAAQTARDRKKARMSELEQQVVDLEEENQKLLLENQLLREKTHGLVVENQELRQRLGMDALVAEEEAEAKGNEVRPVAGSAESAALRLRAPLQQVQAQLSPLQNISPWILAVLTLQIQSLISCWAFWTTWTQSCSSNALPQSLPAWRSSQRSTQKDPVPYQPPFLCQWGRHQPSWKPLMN

The target of one assay is Steroid hormone receptor ERR1 (Homo sapiens) (UniProt P11474). Description: ATG_ERRa_TRANS: Attagene TRANS-FACTORIAL HepG2 Assay for human Estrogen-Related Receptor alpha (ERRa) (AID 2282971). The conditions noted are these: HepG2 Attagene TRANS reporter, ERRa transactivation. In outline:
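HepG2 cells transiently transfected with multiplexed GAL4-UAS reporter units reading chimeric ERRa-Gal4 activity; 24 h compound exposure. Reporter mRNA measured by RT-PCR, 6-FAM labelling, HpaI digest and capillary electrophoresis; gain of signal fitted versus DMSO baseline.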
On to `C=CC(C)(CCC=C(C)C)OC=O` (stereo not given), for which the outcome was inactive.
Same read-out and setting: for `Nc1cc([N+](=O)[O-])ccc1O` the value was “inactive”; for `CCc1c(C)cc(N)c(CC)c1N`, “inactive”; for `COC(=O)OC`, “inactive”.
Same read-out and setting: the same measure for `O=C1OC2(c3cc(Br)c(O)c(Br)c3Oc3c2cc(Br)c(O)c3Br)c2c(Cl)c(Cl)c(Cl)c(Cl)c21`: “inactive”.
Still for that read-out and setting: the same measure for `Cc1ccc(C=O)s1`: “inactive”; for `CC(=O)OCC=Cc1ccccc1`: “inactive”; for `NCCNCCN`: “inactive”.
With `Nc1cccc(S(=O)(=O)c2cccc(N)c2)c1`, the outcome was inactive.
Still for that read-out and setting: for `CCCC(=O)C(C)=O` the value was “inactive”; for `COCCOCCOCCOCCOCCO`, “inactive”; for `CNC[C@H](O)c1cccc(O)c1`, “inactive”.
The same measure, in the same setting: the same measure for `CC(C)c1cccc(O)c1`: “inactive”.
Same read-out and setting: for `CCCCCC(=O)OCCc1ccccc1` the value was “inactive”.

Another assay concerns the target X-box-binding protein 1 (Homo sapiens) (UniProt P17861). Description: ATG_Xbp1_CIS: Attagene CIS-FACTORIAL HepG2 Assay for human X-box Binding Protein 1 (XBP1) (AID 2282972; active = hit-call score of the fitted dose curve at least 0.9, where 1 is the maximum; inactive = score below 0.9). Particulars: HepG2 XBP1 cis-element reporter, Attagene multiplex; actives raise or lower the signal. The method, boiled down:
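Human hepatoma HepG2, cis-element reporter system, 24 h treatment; mRNA quantified by RT-PCR/CE fluorescence; fit relative to DMSO.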
Turning to `C=CC(C)(CCC=C(C)C)OC=O` (stereo not given), the compound was classed as inactive.
In the case of `Nc1cc([N+](=O)[O-])ccc1O`, the result was inactive.
For `CCc1c(C)cc(N)c(CC)c1N`, the outcome was inactive.
The same measure, in the same setting: for `O=P(c1ccccc1)(c1ccccc1)c1ccccc1` the value was “inactive”.
The same measure, in the same setting: for `CCCCc1ccc(N)cc1` the value was “inactive”; for `O=S(=O)(O)c1cccc2c(S(=O)(=O)O)cccc12`, “inactive”; for `CCCCC(CC)COC(=O)/C=C\C(=O)OCC(CC)CCCC` (stereo not given), “inactive”.
`CCCCOCCOCCSC#N`: the call was inactive.
On the same count and under the same terms, the same measure for `COC(=O)OC`: “inactive”; for `Clc1sc(Cl)c(Cl)c1Cl`: “inactive”.
With `O=C1OC2(c3cc(Br)c(O)c(Br)c3Oc3c2cc(Br)c(O)c3Br)c2c(Cl)c(Cl)c(Cl)c(Cl)c21`, the compound was classed as inactive.
In the case of `CN(C)CCCN`, the compound was classed as inactive.
Turning to `CC1(C)OC[C@@H]2O[C@@]3(C(=O)O)OC(C)(C)O[C@H]3[C@@H]2O1`, the outcome was inactive.
The same measure, in the same setting: the same measure for `C[Si](O[Si](C)(C)C)O[Si](C)(C)C`: “inactive”; for `Cc1ccc(C=O)s1`: “inactive”.
Still for that read-out and setting: for `CC(CCO)CCCC(C)(C)O` (stereo not given) the value was “inactive”; for `CC(=O)OCC=Cc1ccccc1`, “inactive”; for `CC1=CCC2C(C1)C2(C)C` (stereo not given), “inactive”.
Still for that read-out and setting: for `CCCC(C)C=O` (stereo not given) the value was “inactive”.
Take `CCCCCCCCCCCCCCCCCC(=O)OCC(CC)CCCC` (stereo not given): the result was inactive.
Still for that read-out and setting: for `NCCNCCN` the value was “inactive”.
Take `C=C(C)C(=O)Nc1ccc(Cl)c(Cl)c1`: the result was inactive.
On the same count and under the same terms, for `COC(=O)c1ccc(C)cc1` the value was “inactive”.
`Nc1cccc(S(=O)(=O)c2cccc(N)c2)c1`: the outcome was inactive.
One may read the AC50 as the concentration at which the activity in the assay is half-maximal. As for `O=C1c2ccccc2C(=O)N1SC1CCCCC1`, the AC50 was 26.5 µM (active).
Turning to `CCCC(=O)C(C)=O`, the call was inactive.
In the case of `C=O`, the compound was classed as inactive.
Same read-out and setting: for `NNc1nc(-c2ccc(N)cc2)cs1` the value was “inactive”.
Still for that read-out and setting: the same measure for `CC(C)c1ccc(C(C)C)cc1`: “inactive”; for `Cc1ccc(Nc2ccc(O)c3c2C(=O)c2ccccc2C3=O)cc1`: “inactive”; for `COCCOCCOCCOCCOCCO`: “inactive”.
Same read-out and setting: for `Cc1ccc2sc3cccc(C)c3c2c1` the value was “inactive”; for `CNC[C@H](O)c1cccc(O)c1`, “inactive”.
Regarding `CC(C)c1cccc(O)c1`, the compound was called inactive.
On the same count and under the same terms, the same measure for `CCCCCC(=O)OCCc1ccccc1`: “inactive”; for `COc1ccc(OC)c(OC)c1`: “inactive”.
Still for that read-out and setting: the same measure for `CNC(=O)Oc1ccc2c(c1)[C@]1(C)CCN(C)[C@@H]1N2C`: “inactive”.
Same read-out and setting: for `CCOC(=S)SSC(=S)OCC` the value was “inactive”.

System in a further assay: not listed separately
Description: ATG_M_19_TRANS: Attagene TRANS-FACTORIAL HepG2 Assay for M19 Transcription Factor (Internal Marker) (AID 2282974). The conditions noted are these: HepG2 Attagene TRANS-FACTORIAL M19 internal marker reporter. The method, boiled down: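 HepG2 cells transiently transfected with multiple GAL4-UAS reporter transcription units were exposed to chemicals for 24 h. Reporter mRNA was read by RT-PCR, 6-FAM primer extension, HpaI digestion and capillary electrophoresis; gain of signal fitted relative to DMSO.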
As for `C=CC(C)(CCC=C(C)C)OC=O` (stereo not given), the outcome was inactive.
Take `Nc1cc([N+](=O)[O-])ccc1O`: the outcome was inactive.
Still for that read-out and setting: the same measure for `CCc1c(C)cc(N)c(CC)c1N`: “inactive”.
For `O=S(=O)(O)c1cccc2c(S(=O)(=O)O)cccc12`, the outcome was inactive.
Consider `CCCCC(CC)COC(=O)/C=C\C(=O)OCC(CC)CCCC` (stereo not given), for which the outcome was inactive.
Same read-out and setting: the same measure for `CCCCOCCOCCSC#N`: “inactive”; for `COC(=O)OC`: “inactive”.
The same measure, in the same setting: for `Clc1sc(Cl)c(Cl)c1Cl` the value was “inactive”; for `O=C1OC2(c3cc(Br)c(O)c(Br)c3Oc3c2cc(Br)c(O)c3Br)c2c(Cl)c(Cl)c(Cl)c(Cl)c21`, “inactive”.
In the case of `CC1(C)OC[C@@H]2O[C@@]3(C(=O)O)OC(C)(C)O[C@H]3[C@@H]2O1`, the result was inactive.
Same read-out and setting: for `C[Si](O[Si](C)(C)C)O[Si](C)(C)C` the value was “inactive”.
On the same count and under the same terms, the same measure for `Cc1ccc(C=O)s1`: “inactive”.
Still for that read-out and setting: for `CC(CCO)CCCC(C)(C)O` (stereo not given) the value was “inactive”; for `CC(=O)OCC=Cc1ccccc1`, “inactive”; for `CCCC(C)C=O` (stereo not given), “inactive”.
As to `CCCCCCCCCCCCCCCCCC(=O)OCC(CC)CCCC` (stereo not given), the result was inactive.
On the same count and under the same terms, the same measure for `NCCNCCN`: “inactive”; for `C=C(C)C(=O)Nc1ccc(Cl)c(Cl)c1`: “inactive”.
The same measure, in the same setting: for `O=C1c2ccccc2C(=O)N1SC1CCCCC1` the value was “inactive”; for `C=O`, “inactive”; for `NNc1nc(-c2ccc(N)cc2)cs1`, “inactive”.
Still for that read-out and setting: the same measure for `CC(C)c1ccc(C(C)C)cc1`: “inactive”; for `Cc1ccc(Nc2ccc(O)c3c2C(=O)c2ccccc2C3=O)cc1`: “inactive”; for `COCCOCCOCCOCCOCCO`: “inactive”.
Consider `CNC[C@H](O)c1cccc(O)c1`, for which the call was inactive.
The same measure, in the same setting: the same measure for `CC(C)c1cccc(O)c1`: “inactive”; for `CNC(=O)Oc1ccc2c(c1)[C@]1(C)CCN(C)[C@@H]1N2C`: “inactive”.
Still for that read-out and setting: for `CCOC(=S)SSC(=S)OCC` the value was “inactive”.

System in another assay: not listed separately
Description: ATG_GAL4_TRANS: Attagene TRANS-FACTORIAL HepG2 Assay for GAL4 (Internal Marker) (AID 2282976). Particulars: HepG2 Attagene TRANS GAL4 internal marker reporter. The method, boiled down:
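HepG2 cells transiently transfected with multiplexed GAL4-UAS reporter constructs were dosed for 24 h. Reporter mRNA was measured by RT-PCR, 6-FAM primer extension, HpaI digestion and capillary electrophoresis, and gain of signal was fitted relative to DMSO.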
As to `C=CC(C)(CCC=C(C)C)OC=O` (stereo not given), the compound was called inactive.
The same measure, in the same setting: the same measure for `Nc1cc([N+](=O)[O-])ccc1O`: “inactive”.
On the same count and under the same terms, for `CCc1c(C)cc(N)c(CC)c1N` the value was “inactive”; for `CCCCC(CC)COC(=O)/C=C\C(=O)OCC(CC)CCCC` (stereo not given), “inactive”; for `COC(=O)OC`, “inactive”.
The same measure, in the same setting: the same measure for `Clc1sc(Cl)c(Cl)c1Cl`: “inactive”.
On to `O=C1OC2(c3cc(Br)c(O)c(Br)c3Oc3c2cc(Br)c(O)c3Br)c2c(Cl)c(Cl)c(Cl)c(Cl)c21`, for which the result was inactive.
Same read-out and setting: the same measure for `CC1(C)OC[C@@H]2O[C@@]3(C(=O)O)OC(C)(C)O[C@H]3[C@@H]2O1`: “inactive”; for `Cc1ccc(C=O)s1`: “inactive”.
Still for that read-out and setting: for `CC(CCO)CCCC(C)(C)O` (stereo not given) the value was “inactive”; for `CC(=O)OCC=Cc1ccccc1`, “inactive”.
With `CCCCCCCCCCCCCCCCCC(=O)OCC(CC)CCCC` (stereo not given), the compound was called inactive.
Still for that read-out and setting: the same measure for `NCCNCCN`: “inactive”.
On the same count and under the same terms, the same measure for `O=C1c2ccccc2C(=O)N1SC1CCCCC1`: “inactive”; for `C=O`: “inactive”.
